From ChEMBL document CHEMBL1961873, “Compounds: GSK PKIS; Assays: Nanosyn kinase panel” (2012) come the findings set out here.

The target in assay [1] is MAP/microtubule affinity-regulating kinase 3 (Homo sapiens) (UniProt P27448). The note with it: at 1 µM.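 Also: reported values are averaged percent inhibition of MARK3.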
In assay [2] the target is T1, MAP/microtubule affinity-regulating kinase 4 (Homo sapiens) (UniProt Q96L34).
T1 sequence (whole entry): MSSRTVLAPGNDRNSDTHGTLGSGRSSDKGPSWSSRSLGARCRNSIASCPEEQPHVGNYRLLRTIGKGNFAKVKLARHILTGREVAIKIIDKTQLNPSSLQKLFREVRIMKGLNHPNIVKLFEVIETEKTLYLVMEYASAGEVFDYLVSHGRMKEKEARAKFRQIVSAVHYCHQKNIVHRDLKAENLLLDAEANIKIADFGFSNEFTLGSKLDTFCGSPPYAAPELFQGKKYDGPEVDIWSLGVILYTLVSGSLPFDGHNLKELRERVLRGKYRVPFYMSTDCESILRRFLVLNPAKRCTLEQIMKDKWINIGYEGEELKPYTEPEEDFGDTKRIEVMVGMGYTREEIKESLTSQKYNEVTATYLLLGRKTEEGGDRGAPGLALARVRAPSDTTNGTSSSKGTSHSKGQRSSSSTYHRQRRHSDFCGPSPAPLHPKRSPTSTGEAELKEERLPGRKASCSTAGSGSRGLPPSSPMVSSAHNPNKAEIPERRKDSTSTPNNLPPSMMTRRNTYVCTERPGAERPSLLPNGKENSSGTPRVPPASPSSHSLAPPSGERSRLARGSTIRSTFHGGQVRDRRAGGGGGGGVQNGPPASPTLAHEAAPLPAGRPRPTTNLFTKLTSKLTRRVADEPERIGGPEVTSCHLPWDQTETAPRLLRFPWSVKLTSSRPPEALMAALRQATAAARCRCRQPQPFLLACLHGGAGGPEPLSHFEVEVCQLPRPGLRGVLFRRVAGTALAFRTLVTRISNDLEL
The note with it: at 0.1 µM.

The target of assay [3] is T1, MAP/microtubule affinity-regulating kinase 4 (Homo sapiens). The note with it: at 1 µM.
Assay [4] concerns the target Maternal embryonic leucine zipper kinase (Homo sapiens) (UniProt Q14680). As to conditions: at 0.1 µM.
The target is the same in assay [5]. The note with it: at 1 µM.
Assay [6] has as its target MAP kinase-interacting serine/threonine-protein kinase 1 (Homo sapiens) (UniProt Q9BUB5). As to conditions: at 0.1 µM.
Assay [7] has the same target. The note with it: at 1 µM.
Assay [8] deals with MAP kinase-interacting serine/threonine-protein kinase 2 (Homo sapiens) (UniProt Q9HBH9). As to conditions: at 0.1 µM.
Sequence of MAP kinase-interacting serine/threonine-protein kinase 2 (Homo sapiens) (Q9HBH9 whole entry, looked up): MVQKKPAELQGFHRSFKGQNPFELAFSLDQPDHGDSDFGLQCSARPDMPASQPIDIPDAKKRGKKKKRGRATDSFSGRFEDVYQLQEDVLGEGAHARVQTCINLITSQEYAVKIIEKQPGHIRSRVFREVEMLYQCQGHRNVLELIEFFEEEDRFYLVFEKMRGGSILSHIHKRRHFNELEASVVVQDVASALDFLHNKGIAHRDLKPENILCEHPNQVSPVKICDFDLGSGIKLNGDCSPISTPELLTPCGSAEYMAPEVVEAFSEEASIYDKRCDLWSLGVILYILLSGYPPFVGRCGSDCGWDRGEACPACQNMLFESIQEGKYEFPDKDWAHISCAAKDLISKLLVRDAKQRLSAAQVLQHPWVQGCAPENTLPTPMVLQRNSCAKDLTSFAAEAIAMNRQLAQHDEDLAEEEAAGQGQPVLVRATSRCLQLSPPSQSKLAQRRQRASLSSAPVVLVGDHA
Assay [9] shares this target. The note with it: at 1 µM.
The target in assay [10] is Serine/threonine-protein kinase MARK2 (Homo sapiens) (UniProt Q7KZI7). As to conditions: at 0.1 µM.
Sequence of Serine/threonine-protein kinase MARK2 (Homo sapiens) (Q7KZI7 whole entry): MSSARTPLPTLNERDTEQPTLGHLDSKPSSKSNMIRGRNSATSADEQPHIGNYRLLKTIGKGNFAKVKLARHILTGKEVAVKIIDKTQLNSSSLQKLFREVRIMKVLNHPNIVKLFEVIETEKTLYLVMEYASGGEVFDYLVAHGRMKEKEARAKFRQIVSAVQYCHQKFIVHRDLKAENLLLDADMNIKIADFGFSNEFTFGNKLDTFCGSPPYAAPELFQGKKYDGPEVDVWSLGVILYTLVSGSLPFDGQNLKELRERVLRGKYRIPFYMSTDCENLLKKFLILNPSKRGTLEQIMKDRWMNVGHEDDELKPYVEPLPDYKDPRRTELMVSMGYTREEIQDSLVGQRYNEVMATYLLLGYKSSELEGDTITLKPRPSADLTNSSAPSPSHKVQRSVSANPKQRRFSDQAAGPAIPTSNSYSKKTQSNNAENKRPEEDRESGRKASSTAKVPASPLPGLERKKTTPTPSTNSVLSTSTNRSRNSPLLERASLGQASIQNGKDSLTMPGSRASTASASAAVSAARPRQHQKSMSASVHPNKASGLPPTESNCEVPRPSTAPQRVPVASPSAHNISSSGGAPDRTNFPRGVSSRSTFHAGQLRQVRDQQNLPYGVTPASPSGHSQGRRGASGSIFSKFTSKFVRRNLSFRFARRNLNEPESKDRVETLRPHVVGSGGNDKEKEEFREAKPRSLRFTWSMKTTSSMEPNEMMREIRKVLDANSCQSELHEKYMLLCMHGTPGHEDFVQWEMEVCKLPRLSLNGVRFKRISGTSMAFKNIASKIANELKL
Assay [11] has the same target. As to conditions: at 1 µM.
For assay [12], the target named is PAS domain-containing serine/threonine-protein kinase (Homo sapiens) (UniProt Q96RG2). The note with it: at 0.1 µM.
Sequence of PAS domain-containing serine/threonine-protein kinase (Homo sapiens) (Q96RG2 whole entry, the tested form may be a part): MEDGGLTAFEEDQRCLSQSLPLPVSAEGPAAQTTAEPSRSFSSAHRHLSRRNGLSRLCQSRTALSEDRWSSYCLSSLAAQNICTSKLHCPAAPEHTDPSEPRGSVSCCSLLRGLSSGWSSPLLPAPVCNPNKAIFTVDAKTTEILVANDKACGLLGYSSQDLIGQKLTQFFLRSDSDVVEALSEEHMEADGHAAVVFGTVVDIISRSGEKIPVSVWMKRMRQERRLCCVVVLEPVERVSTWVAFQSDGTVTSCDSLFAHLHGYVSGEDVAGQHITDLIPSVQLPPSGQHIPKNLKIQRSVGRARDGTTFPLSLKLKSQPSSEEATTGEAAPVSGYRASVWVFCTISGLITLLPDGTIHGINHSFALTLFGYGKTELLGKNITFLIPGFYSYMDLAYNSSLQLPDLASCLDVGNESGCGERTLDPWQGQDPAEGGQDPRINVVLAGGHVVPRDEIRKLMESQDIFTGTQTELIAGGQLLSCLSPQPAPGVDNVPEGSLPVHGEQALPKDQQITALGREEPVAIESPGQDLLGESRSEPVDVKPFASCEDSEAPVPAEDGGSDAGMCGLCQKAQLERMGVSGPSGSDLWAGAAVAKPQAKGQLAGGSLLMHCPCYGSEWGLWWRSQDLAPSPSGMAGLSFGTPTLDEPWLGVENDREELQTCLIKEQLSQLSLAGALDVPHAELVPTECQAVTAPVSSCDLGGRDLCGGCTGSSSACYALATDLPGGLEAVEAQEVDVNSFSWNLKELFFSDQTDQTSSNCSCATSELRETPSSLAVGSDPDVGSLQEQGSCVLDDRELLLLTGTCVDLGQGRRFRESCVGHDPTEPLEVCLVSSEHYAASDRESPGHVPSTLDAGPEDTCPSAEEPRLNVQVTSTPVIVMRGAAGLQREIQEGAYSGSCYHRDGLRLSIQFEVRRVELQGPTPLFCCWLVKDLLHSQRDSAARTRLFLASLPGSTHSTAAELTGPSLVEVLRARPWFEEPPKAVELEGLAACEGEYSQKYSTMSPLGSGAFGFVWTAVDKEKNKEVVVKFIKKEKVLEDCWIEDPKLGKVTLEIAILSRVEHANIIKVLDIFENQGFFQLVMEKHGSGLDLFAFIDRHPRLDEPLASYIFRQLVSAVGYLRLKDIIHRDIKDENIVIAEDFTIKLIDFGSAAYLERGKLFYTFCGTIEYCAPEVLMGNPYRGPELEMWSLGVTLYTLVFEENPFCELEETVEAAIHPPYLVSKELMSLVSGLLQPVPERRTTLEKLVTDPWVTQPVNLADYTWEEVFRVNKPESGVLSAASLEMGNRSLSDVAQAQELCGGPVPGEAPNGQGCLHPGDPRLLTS
For assay [13] the target is unchanged. As to conditions: at 1 µM.
For assay [14], the target named is Phosphorylase b kinase gamma catalytic chain, skeletal muscle/heart isoform (Homo sapiens) (UniProt Q16816). As to conditions: at 0.1 µM.
Sequence of Phosphorylase b kinase gamma catalytic chain, skeletal muscle/heart isoform (Homo sapiens) (Q16816 whole entry, looked up, canonical isoform): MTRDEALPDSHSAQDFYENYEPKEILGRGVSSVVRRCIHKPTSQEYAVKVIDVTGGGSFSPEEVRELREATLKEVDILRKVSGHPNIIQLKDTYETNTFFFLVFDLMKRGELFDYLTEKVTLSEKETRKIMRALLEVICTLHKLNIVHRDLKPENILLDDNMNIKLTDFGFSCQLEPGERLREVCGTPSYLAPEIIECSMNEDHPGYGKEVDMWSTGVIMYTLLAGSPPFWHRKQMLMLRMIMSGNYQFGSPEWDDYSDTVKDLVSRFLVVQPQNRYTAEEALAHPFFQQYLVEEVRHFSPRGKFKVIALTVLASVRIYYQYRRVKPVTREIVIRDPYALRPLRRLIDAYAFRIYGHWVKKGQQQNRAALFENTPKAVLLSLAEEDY
The target is the same in assay [15]. The note with it: at 1 µM.
Assay [16] deals with T2, Phosphorylase b kinase gamma catalytic chain, liver/testis isoform (Homo sapiens) (UniProt P15735).
T2 sequence (whole entry): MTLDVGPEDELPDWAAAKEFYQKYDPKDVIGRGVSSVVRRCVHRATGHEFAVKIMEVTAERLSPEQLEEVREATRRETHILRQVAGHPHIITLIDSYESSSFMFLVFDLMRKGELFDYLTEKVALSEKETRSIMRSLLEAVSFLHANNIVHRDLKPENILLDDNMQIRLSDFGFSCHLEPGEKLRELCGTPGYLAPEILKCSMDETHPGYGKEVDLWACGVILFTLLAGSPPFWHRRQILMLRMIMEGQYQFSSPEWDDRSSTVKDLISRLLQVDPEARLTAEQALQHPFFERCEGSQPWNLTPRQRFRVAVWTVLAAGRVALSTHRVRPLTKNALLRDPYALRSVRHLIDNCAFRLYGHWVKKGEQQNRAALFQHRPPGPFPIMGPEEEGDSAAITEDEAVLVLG
The note with it: at 0.1 µM.

Assay [17] deals with T2, Phosphorylase b kinase gamma catalytic chain, liver/testis isoform (Homo sapiens). As to conditions: at 1 µM.
Assay [18] concerns the target Serine/threonine-protein kinase pim-1 (Homo sapiens) (UniProt P11309). The note with it: at 0.1 µM.
Assay [19] has the same target. As to conditions: at 1 µM.
Assay [20] deals with Serine/threonine-protein kinase pim-2 (Homo sapiens) (UniProt Q9P1W9). The note with it: at 0.1 µM.

Sequence of Maternal embryonic leucine zipper kinase (Homo sapiens) (Q14680 whole entry, looked up): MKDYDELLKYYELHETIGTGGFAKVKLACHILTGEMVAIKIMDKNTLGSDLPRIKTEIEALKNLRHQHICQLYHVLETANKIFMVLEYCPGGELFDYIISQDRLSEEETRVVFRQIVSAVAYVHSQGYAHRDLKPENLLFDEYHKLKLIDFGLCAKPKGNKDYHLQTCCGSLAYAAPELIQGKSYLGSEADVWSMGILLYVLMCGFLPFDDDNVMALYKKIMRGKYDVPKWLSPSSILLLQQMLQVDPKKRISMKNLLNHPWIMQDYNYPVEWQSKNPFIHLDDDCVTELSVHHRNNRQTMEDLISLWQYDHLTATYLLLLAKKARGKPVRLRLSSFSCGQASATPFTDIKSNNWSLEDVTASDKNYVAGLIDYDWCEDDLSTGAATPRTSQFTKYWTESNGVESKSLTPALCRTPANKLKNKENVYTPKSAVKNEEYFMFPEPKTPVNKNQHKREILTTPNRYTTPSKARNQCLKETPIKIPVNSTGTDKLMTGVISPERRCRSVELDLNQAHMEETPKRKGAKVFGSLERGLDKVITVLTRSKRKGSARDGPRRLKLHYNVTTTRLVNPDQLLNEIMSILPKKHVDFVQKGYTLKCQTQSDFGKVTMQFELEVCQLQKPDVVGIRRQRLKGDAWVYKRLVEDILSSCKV
Sequence of MAP/microtubule affinity-regulating kinase 3 (Homo sapiens) (P27448 whole entry, looked up): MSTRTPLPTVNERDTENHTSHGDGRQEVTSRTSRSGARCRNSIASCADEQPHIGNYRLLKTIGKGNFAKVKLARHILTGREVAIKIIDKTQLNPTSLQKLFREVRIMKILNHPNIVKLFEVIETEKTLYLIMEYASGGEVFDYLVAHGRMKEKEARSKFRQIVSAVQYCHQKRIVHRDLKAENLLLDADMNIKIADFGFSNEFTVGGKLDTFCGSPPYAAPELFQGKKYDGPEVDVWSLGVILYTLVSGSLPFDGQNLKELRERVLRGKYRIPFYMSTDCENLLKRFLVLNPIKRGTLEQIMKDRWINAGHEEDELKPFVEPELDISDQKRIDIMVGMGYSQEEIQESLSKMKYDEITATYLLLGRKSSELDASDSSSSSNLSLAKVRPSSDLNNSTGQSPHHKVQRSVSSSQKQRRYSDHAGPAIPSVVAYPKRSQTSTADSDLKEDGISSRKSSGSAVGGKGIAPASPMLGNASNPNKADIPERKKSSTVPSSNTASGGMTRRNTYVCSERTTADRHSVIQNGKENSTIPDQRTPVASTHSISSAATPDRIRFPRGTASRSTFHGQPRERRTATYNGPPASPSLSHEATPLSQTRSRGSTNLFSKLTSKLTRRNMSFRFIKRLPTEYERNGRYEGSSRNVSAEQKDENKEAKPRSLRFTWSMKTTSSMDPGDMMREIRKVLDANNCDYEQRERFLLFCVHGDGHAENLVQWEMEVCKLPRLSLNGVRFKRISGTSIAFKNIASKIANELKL
Sequence of MAP kinase-interacting serine/threonine-protein kinase 1 (Homo sapiens) (Q9BUB5 whole entry, looked up): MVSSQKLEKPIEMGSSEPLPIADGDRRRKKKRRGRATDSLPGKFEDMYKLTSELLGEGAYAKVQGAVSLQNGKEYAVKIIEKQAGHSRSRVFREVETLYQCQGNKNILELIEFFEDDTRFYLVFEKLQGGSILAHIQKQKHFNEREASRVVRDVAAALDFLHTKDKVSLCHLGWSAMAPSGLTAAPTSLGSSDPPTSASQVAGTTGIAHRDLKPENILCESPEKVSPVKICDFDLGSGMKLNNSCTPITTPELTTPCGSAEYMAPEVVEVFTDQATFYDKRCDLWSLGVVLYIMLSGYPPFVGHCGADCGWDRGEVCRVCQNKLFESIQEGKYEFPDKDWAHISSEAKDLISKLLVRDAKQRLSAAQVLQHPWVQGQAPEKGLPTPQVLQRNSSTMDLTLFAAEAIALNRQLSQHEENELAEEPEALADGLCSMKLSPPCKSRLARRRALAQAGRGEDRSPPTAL

The term inhibition denotes the drop in the measured response relative to a control, in per cent. For `COc1ccc2[nH]c3c4[nH]c5ccc(OC)cc5c4c4c(c3c2c1)C(=O)NC4=O`, the inhibition in assay [1] came to 33.5%; in [2], 3.93%; in assay [3], 15.9%; in assay [4], 22.3%; in assay [5], 77.6%; in assay [6], 6.39%. In addition, the inhibition in [7] is 11.5%; in [8], 8.34%; in assay [9], 18.1%; in assay [10] it was 1.57%; in assay [11], 11.8%; in assay [12], -0.49%. Besides, the inhibition in assay [13] is -1.47%; in assay [14] it was 48.4%; in [15], 73.3%; in assay [16], 9.06%; in [17], 39.8%; in assay [18], 28.7%. The values for the inhibition in [19] and in [20] were 74.2% and 21.4%, respectively.

With `CCn1cc(-c2ccnc3[nH]ccc23)c(-c2cccc(NC(=O)Nc3ccc(OCc4ccccc4)cc3)c2)n1`, the inhibition is 2.97% in [1]; 1.33% in assay [2]; 2.66% in [3]; -3.14% in assay [4]; -3.15% in [5]; 0.36% in assay [6]. The inhibition was 1.39% in [7]; -1.1% in assay [8]; -0.1% in [9]; -0.11% in [10]; 1.54% in [11]; 0.94% in assay [12]. In addition, the inhibition is 1.65% in assay [13]; 1.58% in assay [14]; 4.8% in assay [15]; 1.37% in assay [16]; 1.3% in [17]; -0.93% in assay [18]. Besides, the inhibition in assay [19] was -1.25%; in assay [20] it was 0.19%.

As to `Fc1ccc(-c2cc(-c3c[nH]nc3-c3ccccn3)ccn2)cc1`, the inhibition stood at 0.81% in assay [1]; 1.12% in assay [2]; 1.84% in [3]; 0.52% in assay [4]; 7.4% in assay [5]; 4.46% in [6]. The inhibition was 10.4% in [7]; 2.83% in assay [8]; 6.06% in [9]; -3.26% in assay [10]; -2.56% in assay [11]; -0.42% in assay [12]. In addition, the inhibition was 0.53% in [13]; 5.71% in [14]; 9.03% in assay [15]; 5.07% in assay [16]; 8.42% in [17]; -0.17% in assay [18]. The values for the inhibition in assay [19] and in assay [20] were 0.76% and 0.19%, respectively.

With `Cc1cccc2c1NC(=O)/C2=N\Nc1ccc(S(N)(=O)=O)cc1`, the inhibition in assay [1] came out at 2.38%; in [2] it was 1.25%; in assay [3] it was 2.15%; in assay [4], 3.77%; in [5], 2.1%; in assay [6] it was 1.62%. Further, the inhibition was found to be 2.53% in assay [7]; 0.84% in [8]; 1.26% in [9]; 0.47% in assay [10]; 1.34% in assay [11]; 0.5% in assay [12]. In addition, the inhibition was -1.79% in [13]; -1.4% in assay [14]; 2.98% in [15]; 3.6% in assay [16]; 2.88% in assay [17]; 1.4% in [18]. Moreover, the figures for the inhibition in [19] and in assay [20] were -0.19% and 0.28%, respectively.

Regarding `Cc1ccc(O)cc1Nc1ccnc2cc(-c3ccccn3)ccc12`, the inhibition in assay [1] worked out at 10.8%; in [2] it was 2.1%; in assay [3], 3.98%; in assay [4], 1.72%; in assay [5] it was 3.79%; in [6], 3.8%. For the same compound, the inhibition in [7] was determined as 6.21%; in assay [8] it was 1.72%; in assay [9], 4.94%; in assay [10], 0.54%; in [11], 4.34%; in assay [12], 0.71%. Besides, the inhibition in assay [13] was -0.05%; in assay [14], 2.23%; in assay [15], 9.36%; in assay [16], 5.58%; in assay [17], 2.55%; in assay [18] it was 0.67%. The inhibition turned out to be 3.79% in assay [19] and 0.49% in [20].

For the compound `COc1ccc(-c2cc(-c3c[nH]nc3-c3ccccn3)ccn2)cc1`, the inhibition in assay [1] is 5.51%; in assay [2], 2.2%; in assay [3] it was 2.28%; in assay [4] it was 3.77%; in [5] it was 8.05%; in [6] it was 3.19%. Moreover, the inhibition in [7] came out at 7.19%; in assay [8] it was 2%; in [9], 6.65%; in [10] it was 2.97%; in assay [11] it was 1.63%; in [12], 1.23%. Besides, the inhibition was 0.75% in assay [13]; 2.63% in assay [14]; 6.04% in assay [15]; 6.55% in assay [16]; 8.39% in assay [17]; -0.05% in assay [18]. In addition, the inhibition was found to be 0.03% in assay [19] and 0.36% in assay [20].

`COc1ccc(CNC(=O)c2ccc(-c3cc(-c4nnc(C)o4)ccc3C)cc2)cc1`: the inhibition in assay [1] worked out at 0.99%; in assay [2], 2.25%; in assay [3], 1.91%; in [4], 0.76%; in assay [5], 1.99%; in [6], 4.23%. For the same compound, the inhibition came to 9.25% in assay [7]; 4.37% in assay [8]; 8.59% in [9]; 1.99% in assay [10]; 0.82% in assay [11]; 2.29% in assay [12]. Besides, the inhibition in assay [13] worked out at 8.41%; in assay [14] it was 3.84%; in assay [15] it was 6.56%; in assay [16], 3.12%; in assay [17], 9.31%; in assay [18], 1.62%. For the same compound, the inhibition is 1.96% in assay [19] and 2.9% in [20].
